“And” between values parts separate entries of the source, which are not always exact repeats. Identical values can stand only once. Screen size: about 5,500 compounds; about 2,000 (36%) were called active. Inconclusive results (about 18%) are left out. No stated cut-off is given here; in the data, active means normalized growth mostly below about 0.91 (no sharp cut-off); inconclusive means no clear call, values can overlap the other calls; inactive means mostly above about 0.92. The list shows a part of the results.
Assay: chemical genetic growth profiling, strain panel (AID 1159580);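 further: tested at 20 µM; growth read once vehicle control cultures reached saturation at 30 °C; 1 = growth at the plate median or of vehicle wells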
Details: S. cerevisiae deletion strains, growth OD

Measured: normalized growth

COP(N)(=O)SC (configuration not stated)
inactive: locus YAL013W, strain DEP1, stronger effect = lower value 1 | locus YAL021C, strain ccr4, stronger effect = lower value 0.981 | locus YAL026C, strain drs2, stronger effect = lower value 1.01 | locus YAL030W, strain snc1, stronger effect = lower value 1 | locus YBL061C, strain skt5, stronger effect = lower value 1.01 | locus YBR009C, strain hhf1, stronger effect = lower value 1.02 | locus YBR021W, strain FUR4, stronger effect = lower value 1.01 | locus YBR023C, strain chs3, stronger effect = lower value 1.01 | locus YBR171W, strain sec66, stronger effect = lower value 1 | locus YBR229C, strain ROT2, stronger effect = lower value 0.978 | locus YBR231C, strain swc5, stronger effect = lower value 1.01 | locus YBR279W, strain paf1, stronger effect = lower value 1.01 | locus YCL011C, strain gbp2, stronger effect = lower value 1 | locus YCL016C, strain dcc1, stronger effect = lower value 1 | locus YCL029C, strain bik1, stronger effect = lower value 1.01 | locus YCL061C, strain MRC1, stronger effect = lower value 0.997 | locus YCL069W, strain vba3, stronger effect = lower value 1 | locus YCR088W, strain abp1, stronger effect = lower value 1 | locus YDL005C, strain med2, stronger effect = lower value 1 | locus YDL035C, strain GPR1, stronger effect = lower value 1.01 | locus YDL040C, strain nat1, stronger effect = lower value 1.01 | locus YDL074C, strain BRE1, stronger effect = lower value 0.993 | locus YDL101C, strain DUN1, stronger effect = lower value 0.978 | locus YDL134C, strain PPH21, stronger effect = lower value 1.01 | locus YDL185W, strain tfp1, stronger effect = lower value 1.01 | locus YDL192W, strain arf1, stronger effect = lower value 1.01 | locus YDR001C, strain nth1, stronger effect = lower value 0.994 | locus YDR069C, strain doa4, stronger effect = lower value 1.01 | locus YDR101C, strain arx1, stronger effect = lower value 1 | locus YDR137W, strain rgp1, stronger effect = lower value 1.01 | locus YDR150W, strain NUM1, stronger effect = lower value 0.987 | locus YDR159W, strain sac3, stronger effect = lower value 1.02 | locus YDR162C, strain NBP2, stronger effect = lower value 0.993 | locus YDR195W, strain ref2 0.999 | locus YDR297W, strain sur2, stronger effect = lower value 1 | locus YDR318W, strain mcm21, stronger effect = lower value 1.01 | locus YDR334W, strain swr1, stronger effect = lower value 1 | locus YDR335W, strain msn5, stronger effect = lower value 0.998 | locus YDR388W, stronger effect = lower value 1.01 | locus YDR392W, strain spt3, stronger effect = lower value 1.01 | locus YDR502C, strain sam2, stronger effect = lower value 1.01 | locus YEL003W, strain gim4, stronger effect = lower value 1 | locus YEL037C, strain rad23, stronger effect = lower value 0.998 | locus YEL061C, strain CIN8 (second series), stronger effect = lower value 1.01 | locus YEL061C, strain CIN8, stronger effect = lower value 1 | locus YER015W, strain faa2, stronger effect = lower value 1.01 | locus YER016W, strain bim1, stronger effect = lower value 1.01 | locus YER110C, stronger effect = lower value 1.01 | locus YER111C, strain swi4, stronger effect = lower value 1.01 | locus YER155C, strain BEM2 (second series), stronger effect = lower value 1.02 | locus YER155C, strain BEM2, stronger effect = lower value 0.98 | locus YER167W, strain BCK2, stronger effect = lower value 1 | locus YFR010W, strain ubp6, stronger effect = lower value 0.994 | locus YGL078C, strain dbp3, stronger effect = lower value 1.01 | locus YGL086W, strain mad1, stronger effect = lower value 1.01 | locus YGL167C, strain pmr1, stronger effect = lower value 1.01 | locus YGL173C, strain kem1, stronger effect = lower value 1.02 | locus YGL227W, strain vid30, stronger effect = lower value 1.01 | locus YGL240W, strain doc1, stronger effect = lower value 1.02 | locus YGL248W, strain PDE1, stronger effect = lower value 1.01 | locus YGL253W, strain hxk2, stronger effect = lower value 0.997 | locus YGR078C, strain PAC10, stronger effect = lower value 0.997 | locus YGR135W, strain pre9, stronger effect = lower value 0.999 | locus YGR229C, strain SMI1, stronger effect = lower value 1 | locus YGR252W, strain gcn5, stronger effect = lower value 1.02 | locus YHR013C, strain ard1, stronger effect = lower value 0.994 | locus YHR027C, strain rpn1, stronger effect = lower value 1 | locus YHR030C, strain SLT2, stronger effect = lower value 0.986 and 1.05 | locus YHR079C, strain IRE1 (second series), stronger effect = lower value 1.02 | locus YHR079C, strain IRE1, stronger effect = lower value 1.07 | locus YHR094C, strain hxt1, stronger effect = lower value 1.01 | locus YHR129C, strain ARP1, stronger effect = lower value 0.998 | locus YHR142W, strain chs7, stronger effect = lower value 0.982 | locus YHR200W, strain rpn10, stronger effect = lower value 1.01 | locus YIL066C, strain RNR3, stronger effect = lower value 1.03 | locus YIL073C, strain SPO22, stronger effect = lower value 1.06 | locus YIL125W, strain kgd1, stronger effect = lower value 1 | locus YIR030C, strain dcg1, stronger effect = lower value 1.01 | locus YJL092W, strain hpr5, stronger effect = lower value 0.998 | locus YJL095W, strain BCK1 (second series), stronger effect = lower value 1.01 | locus YJL095W, strain BCK1, stronger effect = lower value 0.99 and 1.03 | locus YJL115W, strain asf1, stronger effect = lower value 1 | locus YJL129C, strain trk1, stronger effect = lower value 0.993 | locus YJL134W, strain LCB3, stronger effect = lower value 1 | locus YJL154C, strain vps35, stronger effect = lower value 0.998 | locus YJL164C, strain tpk1, stronger effect = lower value 1 | locus YJL166W, strain qcr8, stronger effect = lower value 1.01 | locus YJL168C, strain set2, stronger effect = lower value 1.01 | locus YJL187C, strain SWE1 (second series), stronger effect = lower value 1.01 | locus YJL187C, strain SWE1, stronger effect = lower value 1.01 | locus YJR043C, strain POL32, stronger effect = lower value 1.02 | locus YJR066W, strain TOR1, stronger effect = lower value 0.985

Reference: PubChem BioAssay AID1159580 (chemical genetic matrix, 2015)
